Measurements reported in PubChem BioAssay (NCATS).
Inconclusive results are not listed. Unless noted, calls follow the shape of the dose curve; as a rule, active = well fitted curve in either direction with a large enough effect (not every such curve was filed as active); inconclusive = small, poorly fitted or top-dose-only effect, or another doubt; inactive = flat fitted curve, though single readings scatter.

What was measured:
[1] = AP1 Signaling Pathway (AID 357); conditions: ME-180 AP-1-bla reporter, EGF-induced, beta-lactamase ratio, 5 h; at 17.2 µM (top of the series) unless noted; also: % is scaled to controls: 0 for no effect and ±100 for the full control effect
Outline: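 ME-180 cells with beta-lactamase reporter under AP-1 response element, stimulated with EC50 EGF; compounds tested in titration series, 5 h at 37 °C. CCF4 substrate added 2.5 h at room temperature; 460/530 nm emission ratio gave %activity and AC50.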

[2] = NFAT Signaling Pathway (AID 444); conditions: Jurkat NFAT-bla M1, carbachol, beta-lactamase ratio, 5 h; at 17.2 µM (top of the series) unless noted;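 also: carbachol stimulus at about its EC50 of 1 µM final; % is scaled to controls: 0 for no effect and ±100 for the full control effect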
Outline: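 Jurkat cells carrying an NFAT-driven β-lactamase reporter and co-transfected muscarinic M1 receptor were treated with compound plus carbachol (1 uM final, an EC50 level) for 5 h at 37 °C. CCF4 loading followed for 1 h at RT; 460/530 nm ratio gave %activity.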

[3] = Stat Signaling Pathway (AID 446); conditions: ME-180 (cervical carcinoma) SIE beta-lactamase reporter, IL-6 stimulated, 5 h; at 17.2 µM (top of the series) unless noted;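 also: ME-180 cervical cancer cells given 40 pM IL-6 alongside compound; SIE-controlled beta-lactamase reporter measured as 460/530 nm FRET emission ratio; % is scaled to controls: 0 for no effect and ±100 for the full control effect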
Outline: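 FRET read-out (405 nm excitation, 460/530 nm emission) of a beta-lactamase reporter under a STAT-inducible element in ME-180 cervical carcinoma cells. Cells with compound receive 40 pM IL-6 for 5 h. Values are normalised to AC90 stimulation and AC90 JAK-inhibitor controls.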

[4] = biological target: Glucocorticoid receptor (Homo sapiens) (UniProt P04150); test: GR-GFP Redistribution (AID 450;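 active = compounds whose dose series gives a full or clear partial fitted curve of increased nuclear translocation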; also: potency is read from the fitted curve at half-maximal effect)
Sequence of Glucocorticoid receptor (Homo sapiens) (P04150 whole entry, looked up): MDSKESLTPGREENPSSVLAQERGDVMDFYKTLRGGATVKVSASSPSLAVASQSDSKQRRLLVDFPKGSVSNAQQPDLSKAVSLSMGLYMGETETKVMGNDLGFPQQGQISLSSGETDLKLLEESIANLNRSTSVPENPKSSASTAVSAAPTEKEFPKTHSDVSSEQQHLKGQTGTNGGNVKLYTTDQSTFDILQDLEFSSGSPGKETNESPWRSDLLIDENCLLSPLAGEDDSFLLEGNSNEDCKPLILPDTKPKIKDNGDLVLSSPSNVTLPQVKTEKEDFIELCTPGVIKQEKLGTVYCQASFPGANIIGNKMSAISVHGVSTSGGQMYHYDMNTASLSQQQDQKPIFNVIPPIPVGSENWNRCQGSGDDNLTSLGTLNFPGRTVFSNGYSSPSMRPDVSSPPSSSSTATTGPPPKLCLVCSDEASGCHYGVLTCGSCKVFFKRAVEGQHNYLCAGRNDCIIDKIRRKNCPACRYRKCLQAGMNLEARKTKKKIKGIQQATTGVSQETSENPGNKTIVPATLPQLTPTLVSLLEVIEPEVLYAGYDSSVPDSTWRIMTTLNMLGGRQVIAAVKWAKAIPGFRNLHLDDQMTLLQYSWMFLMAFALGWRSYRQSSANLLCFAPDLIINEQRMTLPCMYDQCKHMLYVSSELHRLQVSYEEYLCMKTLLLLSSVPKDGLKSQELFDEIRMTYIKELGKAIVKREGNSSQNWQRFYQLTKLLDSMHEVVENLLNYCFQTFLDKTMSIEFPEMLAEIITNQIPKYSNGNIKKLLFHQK

Cn1c(Cn2cnc3ccccc32)nc2ccccc21
inactive: activity change, negative = inhibition [1] -1.15% | activity change, negative = inhibition [2] 3.95% | activity, negative = inhibition [3] -2% | Potency [4] > 20.6 µM

COC(=O)c1ccc(=O)n(Cc2ccco2)c1
inactive: activity change, negative = inhibition [1] 4.81% | activity change, negative = inhibition [2] -1.77% | activity, negative = inhibition [3] -2.94% | Potency [4] > 20.6 µM

COc1cc(C2C3C(=O)N(c4ccccc4)C(=O)C3ON2c2ccccc2)ccc1O (stereo not drawn)
inactive: activity change, negative = inhibition [1] 2.35% | activity change, negative = inhibition [2] 7.65% | activity, negative = inhibition [3] -2.83% | Potency [4] > 20.6 µM

O=C(O)CCc1nn2cc(-c3ccccc3)nc2[nH]c1=O
inactive: activity change, negative = inhibition [1] 6.39% | activity change, negative = inhibition [2] -22.2% | activity, negative = inhibition [3] 10.5% | Potency [4] > 20.6 µM

COc1cc(S(=O)(=O)N2CCN(c3ccc(F)cc3)CC2)ccc1Cl
inactive: activity change, negative = inhibition [1] 5.09% | activity change, negative = inhibition [2] -11.7% | activity, negative = inhibition [3] -12.1% | Potency [4] > 20.6 µM

O=C(C(c1ccccc1)N1CCOCC1)N1CCOCC1 (stereo not drawn)
inactive: activity change, negative = inhibition [1] 27.9% | activity change, negative = inhibition [2] 7.74% | activity, negative = inhibition [3] 13.8% | Potency [4] > 20.6 µM

CCOC(=O)NC1(C(F)(F)F)C(=O)NC(C)=C1C#N (stereo not drawn)
inactive: activity change, negative = inhibition [1] 26.2% | activity change, negative = inhibition [2] -4.71% | activity, negative = inhibition [3] 1.98% | Potency [4] > 20.6 µM

COn1c(SC2CCCCC2)nc2ccccc2c1=O
inactive: activity change, negative = inhibition [1] -10.8% | activity change, negative = inhibition [2] 7.75% | activity, negative = inhibition [3] -9.6% | Potency [4] > 20.6 µM

COc1ccc(N2C(=O)CC(N(Cc3ccc(S(N)(=O)=O)cc3)C(C)=O)C2=O)cc1 (stereo not drawn)
inactive: activity change, negative = inhibition [1] 5.04% | activity change, negative = inhibition [2] -2.46% | activity, negative = inhibition [3] 2.66% | Potency [4] > 20.6 µM

Cc1ccc(N2C(=O)CC3(CC4C=CC3C4)C2=O)cc1 (stereo not drawn)
inactive: activity change, negative = inhibition [1] 28.9% | activity change, negative = inhibition [2] 4.88% | activity, negative = inhibition [3] 14% | Potency [4] > 20.6 µM

Cc1cc(=O)oc2ccc(OCC(=O)N3CCc4ccccc43)cc12
inactive: activity change, negative = inhibition [1] 2.4% | activity change, negative = inhibition [2] -12% | activity, negative = inhibition [3] 11.2% | Potency [4] > 20.6 µM

Cc1ccc(CC2CC(=O)N(c3ccc4c(c3)OCCO4)C2=O)cc1 (stereo not drawn)
inactive: activity change, negative = inhibition [1] -5.59% | activity change, negative = inhibition [2] 4.5% | activity, negative = inhibition [3] 0.576% | Potency [4] > 20.6 µM

CCCCN1C(=O)C(O)=C(C(C)=O)C1c1ccc(OC)cc1OC (stereo not drawn)
inactive: activity change, negative = inhibition [1] 8.36% | activity change, negative = inhibition [2] 16.7% | activity, negative = inhibition [3] -4.22% | Potency [4] > 20.6 µM

O=c1c(F)cn(C2CCCO2)c(=O)n1Cc1ccccc1Cl (stereo not drawn)
inactive: activity change, negative = inhibition [1] 0.0939% | activity change, negative = inhibition [2] -19.1% | activity, negative = inhibition [3] 11.6% | Potency [4] > 20.6 µM

O=C1c2ccccc2C(=O)N1c1ncccn1
inactive: activity change, negative = inhibition [1] 6.61% | activity change, negative = inhibition [2] -3.61% | activity, negative = inhibition [3] 9.87% | Potency [4] > 20.6 µM

CNS(=O)(=O)c1cccc2nsnc12
inactive: activity change, negative = inhibition [1] 6.07% | activity change, negative = inhibition [2] 4% | activity, negative = inhibition [3] 14.7% | Potency [4] > 20.6 µM

Cc1cc(C)c2c(N)c(C(=O)c3ccccc3)oc2n1
inactive: activity change, negative = inhibition [1] 1.21% | activity change, negative = inhibition [2] 3.96% | activity, negative = inhibition [3] -8.9% | Potency [4] > 20.6 µM
